Experimental data reported in PubChem BioAssay (NCI).
About 83,000 compounds went through this panel and 20% of them were active in at least one assay; those are over-represented in the sample as a whole.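 Negative percent growth values reflect cell death: -40 means 40% of the cells present at the start died, and -100 means all died.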 Unmarked numbers belong to inactive results. The source made the active and inactive calls. The calls were made as follows: active = growth percent below 10; inactive = the rest.

System: MOLT-4 leukemia
Test: NCI-60 one-dose screen, 48 h (100 = growth as untreated, 0 = no growth, -100 = all killed)
Conditions: 10 µM unless noted

Row | Structure (SMILES) | growth
1 | O=S(=O)(OCCOS(=O)(=O)c1ccccc1)c1ccccc1 | 93%
2 | O=C(OC1CCCC1)c1ccccc1Cl | 110%
3 | N#CCCN1C(=O)CCC1C(=O)O (configuration not stated) | -26.9% (active)
4 | CCOC(=O)C(CCC#N)(CCC#N)C(=O)OCC | 97.3%
5 | Cc1ccc(OC(=O)c2ccccc2)cc1 | 104%
6 | O=C1NC(=O)C(c2ccccc2)O1 (configuration not stated) | 98.3%
7 | O=C(CCl)Oc1ccc([N+](=O)[O-])cc1 | 105%
8 | CCCCNC(=O)c1ccc(OCC)cc1 | 105%
9 | CC(CCC#N)(CCC#N)C(=O)c1ccccc1 | 97.8%
10 | O=[N+]([O-])c1c(Cl)ncnc1Cl | 112%
11 | Cc1ccc(S(=O)(=O)CCCl)cc1 | 95.5%
12 | Cc1ccc(NC(=O)c2ccccc2Cl)cc1 | 87.8%
